Test results as given in PubChem BioAssay AID2315 (National Center for Advancing Translational Sciences (NCATS), 2010).
Screen size: about 290,000 compounds; about 27,000 (9.3%) were called active. Rule as the data show it: active = inhibition mostly above about 28% (no sharp cut-off); inactive = mostly below about 43%. What follows is part of a selection rich in actives, with near analogues and random picks from the rest.

assay: A qHTS for Small Molecule Inhibitors of Shiga Toxin; details: Vero cells, Shiga toxin protein synthesis inhibition reporter; at 38.7 µM, hits give high values; also: 0% is about no effect

Structure (SMILES) | inhibition
O=C(O)c1ccc(N=NN2CCOCC2)cc1 | 38.4% (active)
CCn1c(SCCC(C)C)nnc1-c1c[nH]c2ccccc12 | -3.59% (inactive)
CCOC(=O)c1ccc(NC(=S)Nc2cc(C)cc(C)n2)cc1 | -12.4% (inactive)
COc1ccc2[nH]cc(CCN3C(=O)c4ccc(C(=O)O)cc4C3=O)c2c1 | 60.8% (active)
CCCOc1cccc(C(=O)NCCCNC(=O)c2cccnc2)c1 | -9.24% (inactive)
Cn1ncc(Br)c1C(=O)NC1CCCC1 | -7.94% (inactive)
CCOc1ccc(NCCC(=O)c2ccc3c(c2)OCO3)cc1 | 21.5% (inactive)
CN(c1ccc(C(=O)N2CCc3ccccc3C2)cc1)S(C)(=O)=O | 52.2% (active)
O=C(N/N=C/C=C/c1ccco1)c1cccs1 | 104% (active)
O=C(NC(=S)NC1CCS(=O)(=O)C1)c1cccc([N+](=O)[O-])c1 (centres undefined) | -10.3% (inactive)
Cc1ccc(SCC(=O)Nc2ccc3c(c2)OCCO3)cc1 | 77.1% (active)
CC1CCCN(CC(=O)Nc2cc(Cl)ccc2Oc2ccccc2)C1 (centres undefined) | 0.789% (inactive)
COC(=O)c1c(NC(=O)c2ccc(S(=O)(=O)N3CCOCC3)cc2)sc2c1CCN(C(C)C)C2 | -17.4% (inactive)
COc1ccc(C)cc1NC(=O)CSc1nc(SC)ns1 | -10.7% (inactive)
COc1ccc(OCC(O)CN(C)C(=O)C(C)Oc2ccccc2)cc1 (centres undefined) | -1.44% (inactive)
CN(CC(=O)O)S(=O)(=O)c1ccc2oc3ccccc3c2c1 | -10.6% (inactive)
COc1ccc(Cl)cc1NC(=O)CN(C)C(=O)CCCc1c[nH]c2ccccc12 | -2.46% (inactive)
O=C(CSc1n[nH]c(=O)n1-c1ccccc1)Nc1ccccc1C(F)(F)F | -2.01% (inactive)
CCOC(CNC(=O)C(=O)NCC(c1ccco1)N1CCN(c2ccc(OC)cc2)CC1)OCC (centres undefined) | 14.3% (inactive)
N#C/C=C1\Sc2ccccc2C(=O)N1CC(=O)N1CCN(S(=O)(=O)c2ccccc2)CC1 | 122% (active)
CC(C)NS(=O)(=O)c1ccc(OCC(=O)Nc2ccc3c(c2)OCCO3)cc1 | -9.12% (inactive)
COc1cc(/C=C2\CCCc3c2nc2ccccc2c3C(=O)O)cc(Cl)c1O | -3.8% (inactive)
CCOC(=O)c1ccc(NC(=O)CNC(=O)c2ccco2)cc1 | -21.4% (inactive)
COc1cccc(-c2cc(C(=O)N/N=C/c3ccc(OC)c(COC(C)=O)c3)c3ccccc3n2)c1 | 13.2% (inactive)

Structure (SMILES) | inhibition
CC(O)c1ccc(OCCN(C)c2ccccn2)cc1 (centres undefined) | 87.4% (active)
Oc1ccc(/C=N/NC2=NCCCCC2)c(O)c1 | 97.5% (active)
Cc1cc(=O)[nH]c(N/N=C/c2c(C)nn(-c3ccccc3Cl)c2Cl)n1 | 47% (inactive)
C=CCOc1cccc(CNCc2cccnc2)c1 | 29% (inactive)
CC(=O)c1sc(NC(=O)c2ccc(C)cc2)nc1C | 107% (active)
CCCSc1nc2sc3c(c2c(=O)n1-c1ccc(OC)cc1)CCN(C)C3 | -19% (inactive)
COc1ccc2oc(=O)c(C(=O)NCc3ccccn3)cc2c1 | 24.7% (inactive)
O=C(Nc1ccc(Cl)cc1)c1ccsn1 | 71.9% (active)
COc1ccc(/C=C/C(=O)OCC(=O)Nc2cccc(Oc3ccccc3)c2)c(OC)c1 | -4.44% (inactive)
COCCN1C(=O)N(c2ccc(Cl)cc2)C(=O)C1CC(=O)Nc1cc(OC)cc(OC)c1 (centres undefined) | 0.637% (inactive)
Cc1ccc(OCC(=O)Nc2ccc(-c3nnc(-c4ccco4)o3)cc2)cc1 | 22.1% (active)
O=C(N/N=C\c1ccc(Br)cc1)c1ccc(Cn2cccn2)o1 | 26.8% (inactive)
CCc1ccc(NC(=O)NC(C)c2ccc3c(c2)OCO3)cc1 (centres undefined) | -6.59% (inactive)
N#Cc1c(-c2ccccc2)nc(SCc2cccc(C(F)(F)F)c2)[nH]c1=O | -1.96% (inactive)
CCCCNC(=O)N(O)C1N(/N=C/c2ccc(N(C)C)cc2)C(=S)SC1(C)C (centres undefined) | -5.76% (inactive)
CN(C)C(=O)c1ccc(NC(=O)c2ccccc2-c2ccccc2)cc1 | -11.5% (inactive)
CC(C)(C)OC(=O)NCCCCCC(=O)N/N=C/c1coc2ccccc2c1=O | 69.6% (active)
CCc1ccc(OCC(O)CN2CCN(CCO)CC2)cc1 (centres undefined) | -8.28% (inactive)
O=C(NNC(=O)C1CCCC1)c1ccc(F)cc1 | 10.8% (inactive)
NC(=O)COc1ccc(NC(=O)c2ccccc2-c2ccccc2)cc1 | -16.2% (inactive)
NC(=O)c1ccc(Nc2ccc3nonc3c2[N+](=O)[O-])cc1 | -16.8% (inactive)
CN(C)C(=O)Cn1c(=O)n(S(=O)(=O)c2ccccc2)c2ccccc21 | -3.04% (inactive)
C=CCn1c(SCc2ccccc2)nc2c1c(=O)[nH]c(=O)n2C | -10.2% (inactive)
CCCCN(C)CCCNC(=O)c1cc(-c2cccs2)nc2ccccc12 | -4.77% (inactive)

Structure (SMILES) | inhibition
CCCc1cc(-c2nc(-c3ccc(C)cc3)cs2)ccn1 | 68% (active)
CC1CCCN(c2ccc(C(=O)NCCc3ccccc3)cn2)C1 (centres undefined) | 78.5% (active)
Nc1c(Cl)cc(-c2csc(N3CCCC3c3nc4cc(Cl)c(Cl)cc4n3CCOCCO)n2)cc1Cl (centres undefined) | -18% (inactive)
COc1ccc(CCNC(=O)c2cc(-c3ccc4c(c3)OCO4)on2)cc1OC | -10.3% (inactive)
Cc1cc(C)n(-c2ccc(NC(=O)C3CCCCN3C(=O)c3cccs3)cc2)n1 (centres undefined) | 11% (inactive)
O=C(NCc1cccc(Cl)c1)C1CCC(=O)N(C2CC2)C1 (centres undefined) | 1.78% (inactive)
COc1ccccc1-n1ccnc1SCC(=O)NC(C)(C)C | 18.7% (inactive)
CCOC(=O)c1cn(CC(=O)Nc2ccc(C(C)C)cc2)nn1 | -16.4% (inactive)
COCCNC(=S)N(CCc1c(C)[nH]c2ccc(C)cc12)Cc1cccnc1 | 3.9% (inactive)
CN1CCN(c2ccc(NC(=O)c3ccccc3)cc2)CC1 | 47.5% (active)
CC1(C)Cc2ccccc2-c2[nH]c(=S)[nH]c(=O)c21 | -5.22% (inactive)
Cc1coc2c1c(C)cc1oc(=O)c(CC(=O)NCC(=O)N[C@H](C(=O)O)C(C)C)c(C)c12 | -15% (inactive)
FC(F)Oc1ccc(NC(=S)NCc2ccco2)cc1Cl | 9.56% (inactive)
Cc1c(C(=O)Nc2cccc(-c3nnc4n3CCCCC4)c2)oc2ccccc12 | 35% (inactive)
COc1cc(NC(=O)CN(C)S(=O)(=O)c2ccc3nc(C)sc3c2)cc(OC)c1 | 15.9% (inactive)
Cc1nc2ccc(NC(=O)N3CCC(c4ccccc4)C3)cc2nc1C (centres undefined) | 2.35% (inactive)
COc1ccc(S(=O)(=O)N2CCOCC2)cc1C(=O)Nc1nc2ccccc2s1 | -1.04% (inactive)
NS(=O)(=O)c1ccc(CNC(=O)c2cccc(Oc3ccccc3)c2)cc1 | 6.72% (inactive)
O=C(C1CCCN(S(=O)(=O)c2ccc([N+](=O)[O-])cc2)C1)N1CCCCC1 (centres undefined) | 2.21% (inactive)
CC1COc2ccccc2N1C(=O)c1ccc(F)cc1 (centres undefined) | -4.1% (inactive)
CCc1ccc(N(CC(=O)NCc2cccnc2)S(=O)(=O)c2ccccc2)cc1 | 9.02% (inactive)
O=C(COC(=O)/C(=C/c1cccs1)c1cccs1)NCc1ccccc1Cl | 13.7% (inactive)
COc1ccc(-n2c(-c3ccc(OC)c(OC)c3)n[nH]c2=S)cc1 | -6.08% (inactive)
COc1ccc(/C=C2\SC(=O)N(CCC(=O)NCCCn3ccnc3)C2=O)cc1 | 65.3% (active)

Structure (SMILES) | inhibition
CCOc1ccc2nc(N(CCN(C)C)C(=O)c3ccc4ccccc4c3)sc2c1 | 25.9% (inactive)
CC(CC(=O)N1CCN(S(=O)(=O)c2ccccc2)CC1)n1cncn1 (centres undefined) | -9.3% (inactive)
N#C/C(=C(/O)COC(=O)COc1ccc(Cl)cc1)c1nc2ccccc2[nH]1 | -6.24% (inactive)
COc1ccc(C)cc1NC(=S)N1CCOCC1 | -10.3% (inactive)
CSCC[C@H](NC(=O)N1CCn2c1nc1ccccc12)C(=O)NCc1ccc2c(c1)OCO2 | -0.771% (inactive)
C=CCNC(=S)N/N=C/c1ccc(OCc2ccccc2)cc1 | -15.4% (inactive)
Cc1nc(-c2ccc([N+](=O)[O-])cc2)c(-c2ccccc2)o1 | -2.19% (inactive)
CCCNC(=O)COc1coc(CN2CCN(Cc3ccccc3)CC2)cc1=O | -16.7% (inactive)
CCOC(=O)c1ccc(NC(=S)N2CCN(c3ccccn3)CC2)cc1 | -8.31% (inactive)
COc1ccc(C2CC(c3cccs3)=Nc3ccccc3S2)cc1OC (centres undefined) | 41.1% (active)
CCC(=O)N1CCCc2ccccc21 | 14.2% (inactive)
Cc1c(/C=N\NC(=O)c2cc3ccccc3o2)c2ccccc2n1C | 33.2% (inactive)
COc1ccc(N(CC(=O)NC(C)(C)C)C(=O)c2ccco2)cc1 | -10.7% (inactive)
CCC1=C(OC(=O)N(CC)CC)N2C(=O)OC(=NCCc3c[nH]c4ccccc34)[C@]2(C)[C@H]2C1=CC[C@H]1C(=O)N(CC)C(=O)[C@H]12 | 2.44% (inactive)
O=C(Nc1cccc2ccccc12)N1CCC2(CC1)OCCO2 | 54.5% (active)
Cc1cc(NC(=O)c2ccc(F)cc2)ccc1NC(=O)c1ccco1 | 39.7% (inactive)
c1ccc(-c2csc(N3CCc4ccccc4C3)n2)cc1 | 57.4% (inactive)
CCc1ccc(NC(=O)C(C)OC(=O)/C=C/c2cccc([N+](=O)[O-])c2)cc1 (centres undefined) | 15.5% (inactive)
CCc1ccc(OCC2c3cc(OC)c(OC)cc3CCN2C(C)=O)cc1 (centres undefined) | -3.8% (inactive)
C/C(=N\NC(=O)c1cccc([N+](=O)[O-])c1)c1cccnc1 | 11.6% (inactive)
O=C(CCc1ccccc1)Nc1ncc([N+](=O)[O-])s1 | 85.8% (active)
COc1ccc2occ(C(=O)c3ccc(N=C(C)N(C)C)cc3)c2c1 | 62% (active)
